Only some compounds are listed: those with a hit (about 20% of all), similar ones and a draw of the others.
Shiga inhibitor – Shiga toxin inhibition | Vero cells, Shiga toxin protein synthesis inhibition reporter | inhibition, % at 38.7 µM | hit rate 9.2% among 290,000; in the data active means inhibition mostly above about 28%, no sharp cut-off; inactive means mostly below about 43%; further: 0% is about no effect
Pf growth 96h – P. falciparum growth inhibition at 96 hours. hit rate 6.9% among 320,000. Potency, µM (doses to about 28.7 µM), without a hit: at the top dose activity change, negative = inhibition, actives largely listed as inhibitors. AID 504834. P. falciparum luciferase reporter growth, 96 h; further: potency means the concentration at half of the fitted maximal effect; on the % scale 0 is the no-effect control and ±100 the full control effect
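Cell-based qHTS: luciferase-tagged P. falciparum in erythrocytes (2% hematocrit, 0.05% parasitemia final) incubated with compounds for 96 hours, 37 C, 5% CO2; luciferase detection reagent then added and luminescence measured.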
HCMV inh – inhibitors of human cytomegalovirus; HFF cells, HCMV-luciferase reporter, 72 h; active compounds read low; activity change, negative = inhibition, % at 57.5 µM; hit rate 4.5% among 410,000; in the data active means activity change below about -60%; inconclusive means no clear call, values can overlap the other calls; inactive means above about -39%; further: on the % scale 0 is the no-effect control and ±100 the full control effect
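Inhibition of viral replication was scored as loss of reporter luminescence in HFFs infected with HCMV-luciferase (MOI 1 PFU/cell) for 72 h; compounds tested at 2 doses, normalized to buffer and Salinomycin controls.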
CHX counter – affects cycloheximide protein synthesis inhibition readout, counter-screen; max response, %; cell reporter, cycloheximide protein synthesis inhibition counterscreen; hit rate 12% among 300,000; in the data active means max response mostly above about 13%, no sharp cut-off; inactive means mostly below about 14%; further: read at 38.3 µM for the half of the compounds with a filed dose; 0% is about no effect
Pf growth 48h – P. falciparum growth inhibition at 48 hours (one generation); P. falciparum luciferase growth in erythrocytes, 48 h; Potency, µM (highest dose often 28.7 µM), without a hit: at the top dose activity change, negative = inhibition, most hits filed as inhibitors; hit rate 5.9% among 310,000; further: potency means the concentration at half of the fitted maximal effect; on the % scale 0 is the no-effect control and ±100 the full control effect
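A one-generation exposure of luciferase-tagged malaria parasites in RPMI 1640/Albumax erythrocyte culture, 37 C and 5% CO2. Inhibition is inferred from decreased luminescence after adding detection reagent.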
* = called active by the depositor; i = inactive; ? = inconclusive; . = not tested or not shown; + = active, no number; [ ] = remark or other dose. Unless noted, the call rests on the fitted dose curve; in most records, active means well fitted inhibition curve with a large enough effect; inconclusive means small, poorly fitted or top-dose-only effect, or another doubt; inactive means no such curve, though single readings can be large or run the other way.

SMILES | Shiga inhibitor | Pf growth 96h | HCMV inh | CHX counter | Pf growth 48h
CCc1nnc(NC(=O)c2ccc(Br)o2)s1 | -2 | 5.9µM* | 39 | 1 | 21%
O=C(/C=C/c1ccccc1)c1ccc(NC2=NCCCS2)cc1 | 30* | -24% | 10 | 26* | 27%
O=C(Nc1cccc(-c2nc3ncccc3o2)c1)c1cc2ccccc2o1 | 85* | 35% | 1 | 22* | ?
CC1(C(=O)NS(=O)(=O)c2cccs2)CCN1C(=O)CC(c1ccccc1)c1ccccc1 (stereo not drawn) | . | . | 7 | . | .
Cc1ccc(N(Cc2cc3ccccc3[nH]c2=O)C(=O)c2cccs2)cc1C | -13 | ? | -13 | 1 | 12µM*
NC1(C#Cc2ccc3oc(=O)c(-n4cc(-c5ccsc5)nn4)cc3c2)CCCCC1 | . | -2% | -72* | . | 17%
N#CCCN(C(=O)COC(=O)c1ccc(CNS(=O)(=O)c2ccc(F)c(Cl)c2)cc1)c1ccc(F)cc1 | -7 | -5% | -28 | 4 | 0%
O=C(CN1CCC(N2CCCCC2)CC1)N1CCOCC1 | -9 | 20% | 8 | 2 | 3%
O=C(CSc1ncccn1)NC1CCCC1 | . | . | -38 | . | .
O=C1CCSc2ccc(S(=O)(=O)Nc3cccc(C(F)(F)F)c3)cc2N1 | . | . | -7 | . | .
Cc1ccsc1/C=N/NC(=O)Nc1ccccc1 | 57* | 4% | 50 | 31* | 461%
CC(=O)c1ccc(-c2cc(C3C4C=CCC(C)C4C(=O)N3Cc3ccccc3)ccc2F)cc1 (stereo not drawn) | -5 | . | . | 1 | .
COc1ccc(C(=O)NC(C)c2nnc(SCc3ccc(Cl)c(Cl)c3)n2C)cc1 (stereo not drawn) | 2 | 12µM* | -20 | -3 | ?
O=C(Nc1ccc(F)cc1)c1cccnc1Oc1ccccc1 | -3 | 18% | 40 | -2 | .
CCCNC(=O)C(=O)Nc1ccc2c(c1)N(S(=O)(=O)c1cccs1)CCC2 | . | 56% | 2 | . | 1%
C=CCN(c1ccccc1OC)S(=O)(=O)c1cccc(C(=O)OCC(=O)N2CCOCC2)c1 | . | . | 2 | . | .
Cc1ccc(NC(=O)COC(=O)c2ccc3c(c2)NC(=O)C2CCCN32)cc1 (stereo not drawn) | 28 | 11% | 56 | -6 | 10µM*
C=CCN(c1ccccc1)S(=O)(=O)c1cccc(C(=O)NCC(c2ccc(F)cc2)N2CCOCC2)c1 (stereo not drawn) | . | ? | -30 | . | 13µM*
COc1ccc(C2C(C(=O)NCc3ccccn3)CCC(=O)N2c2cc(OC)c(OC)c(OC)c2)cc1 (stereo not drawn) | 94* | 12µM* | 15 | 40* | 15%
Cc1cc(C(=O)CSc2nnc(-c3ccncc3)n2-c2ccccc2)c(C)n1C | -14 | 17µM* | -12 | -1 | 15µM*
NC(N)=NN=C(c1ccc(F)cc1)c1ccc(C(F)(F)F)cc1 | . | . | -77* | . | .
CCN(CC)C(=O)COc1ccc(-c2nnc(Nc3ccc(OC)c(C(=O)NC)c3)c3ccccc23)cc1 | 5 | 10µM* | 29 | 1 | ?
Cc1ccc(C(=O)CSc2nc3cc(C(=O)NC4CCCC4)ccc3c(=O)n2CC2CCCO2)c(C)c1 (stereo not drawn) | . | . | 22 | . | .
Cn1cnnc1Sc1cc(N2CCN(S(=O)(=O)c3ccc4ccccc4c3)CC2)ccc1[N+](=O)[O-] | 26 | -17% | -32 | 11* | ?
CCCCNC(=O)Nc1ccccc1Br | 13 | -2% | -21 | 18 | 16%
SMILES | Shiga inhibitor | Pf growth 96h | HCMV inh | CHX counter | Pf growth 48h
Cc1cccc(-n2c(N)c(C(=O)NCCN3CCOCC3)c3nc4ccccc4nc32)c1 | -13 | 9.3µM* | 9 | -3 | .
CCN1C(=S)N[C@@H](CCc2ccccc2)C(C(=O)OC)=C1C | -4 | 9.3µM* | 6 | -1 | ?
Cc1ccccc1C(=O)Nc1cccc(C(=O)OCc2cc(=O)n3c4c(sc3n2)CCCC4)c1 | . | . | -19 | . | .
CN(C)c1ncnc2sc(-c3ccccc3)cc12 | 40 | 39% | 37 | 16* | 134%
COc1ccc(NS(=O)(=O)c2ccc(C)c(C(=O)NCC(c3ccco3)N3CCCCC3)c2)cc1 (stereo not drawn) | . | ? | -3 | . | -11%
O=c1[nH]cnc2c1oc1ccccc12 | 70* | 8% | 66 | 34* | 36%
COc1ccc(/C=C2\CCC(C3CCCC3)C2=O)cc1Cn1cccn1 (stereo not drawn) | 3 | 2% | -32 | 1 | -25%
CCOC(=O)c1cccc(NC(=O)N2CCC(CN3CCCCCC3)CC2)c1 | . | . | 22 | . | .
Cc1cccc(NC(=S)N2CCC(NC(=O)C3CCCCC3)CC2)c1 | -3 | -5% | -31 | 0 | -14%
COc1cc(SC)ccc1C(=O)NCc1ccc(C)cc1 | 31 | ? | 77 | 16* | ?
COc1cccc(NS(=O)(=O)c2ccc3c(c2)CCCN3C(=O)C2CCC2)c1 | . | . | -14 | . | .
CN(C)CCCNc1nc2cc(-c3ccn[nH]3)sc2c(=O)n1C | . | . | -12 | . | .
Cc1ccc(NC(=O)c2ccc(Nc3ccccc3F)nc2)cc1 | 15 | 5.9µM* | 6 | 40* | 68%
Clc1ccc(OCc2cc(-c3ccccc3)no2)cc1Cl | + | 37% | -22 | 45* | 56%
CC1(C)Cc2c(sc(NC(=O)C(=O)N3CCCCC3)c2C(N)=O)CO1 | 14 | -28% | 0 | 8 | 10%
COc1ccc(NC(=O)CS(=O)(=O)Cc2ccccc2)c([N+](=O)[O-])c1 | 11 | 15% | -6 | 11 | 10%
COc1cccc(-c2onc3ccc(C(C)=O)cc23)c1 | 31 | 12% | -70* | 15* | -8%
COc1ccc(-n2nc(C(=O)NCC(=O)N3CCN(c4ccccc4F)CC3)c3ccccc3c2=O)cc1 | 24 | 45% | 75 | 6 | 3%
Cc1ccccc1OCCC(=O)Nc1cc(S(=O)(=O)N2CCOCC2)ccc1OC(C)C | -10 | 13µM* | ? | 0 | 15µM*
COc1ccc(-n2nc3c(N4CCC(C(=O)NCCc5ccco5)CC4)nnc(C)c3c2C)cc1 | 13 | 1% | -31 | -1 | ?
Cc1ccc(NCc2ccncc2)c(Br)c1 | 33* | -1% | 4 | 12 | -18%
CC(C)CS(=O)(=O)C1=NSC2=NC(=O)/C(=C\c3ccc(OC(=O)c4ccco4)cc3)C(=N)N21 | -5 | 27% | 0 | -2 | 13%
COCCCn1c(N)c(C(=O)NCc2ccco2)c2nc3ccccc3nc21 | 39 | ? | -2 | 12 | 9.3µM*
CCN(CC)CCNC(=O)Cc1nn(Cc2ccccc2)c(=O)c2ccccc12 | 12 | 10% | 25 | -1 | 29%
O=C1c2cccc(Cl)c2C(=O)c2c1cccc2N1CCCC1 | . | . | 10 | . | .
O=C(Nc1cccc2cccnc12)c1ccc(Br)cc1Br | . | 11% | . | -3 | 30%
CN(Cc1ccccc1)C(=O)COC(=O)c1ccc(Cl)c(N)c1 | 67* | ? | 40 | 51* | 46%
Cc1c(Cl)ccc2sc(NC(=O)c3ccc(S(=O)(=O)N4CCCc5ccccc54)cc3)nc12 | . | . | 17 | . | .

Source: PubChem (National Center for Advancing Translational Sciences (NCATS))
